Screens: PubChem, National Center for Advancing Translational Sciences (NCATS)
D1 antagonist: antagonists of human D1 dopamine receptor. P21728. HEK293 TREx D1 cells, calcium flux, dopamine EC80; active compounds read low. activity change, negative = inhibition, % at 10 µM. 360,000 compounds, 3.2% hits; in the data active = activity change below about -30%; also: % is scaled to controls: 0 for no effect and ±100 for the full control effect
Target sequence (P21728 whole entry, looked up): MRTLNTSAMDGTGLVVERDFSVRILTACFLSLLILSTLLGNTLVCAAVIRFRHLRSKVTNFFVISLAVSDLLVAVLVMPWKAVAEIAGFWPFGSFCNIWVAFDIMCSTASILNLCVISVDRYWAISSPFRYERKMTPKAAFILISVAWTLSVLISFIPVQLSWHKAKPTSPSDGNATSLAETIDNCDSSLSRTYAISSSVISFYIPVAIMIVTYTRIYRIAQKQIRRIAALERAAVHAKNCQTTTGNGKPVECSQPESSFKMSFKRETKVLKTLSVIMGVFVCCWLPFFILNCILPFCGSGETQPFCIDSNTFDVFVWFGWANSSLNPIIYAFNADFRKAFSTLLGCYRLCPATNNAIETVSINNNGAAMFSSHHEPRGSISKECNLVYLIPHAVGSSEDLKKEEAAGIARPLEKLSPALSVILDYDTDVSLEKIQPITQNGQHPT
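Calcium flux readout: force-coupled, inducible Hek293 Trex D1 line, cells induced overnight at 30 C with tetracycline, dye-loaded 30–90 min at RT. Antagonism scored against EC80 dopamine challenge given 180 s after compound.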
D1 ag: agonists of human D1 dopamine receptor | P21728 | HEK293 T-REx D1 cells, calcium flux, agonist mode | activation, % at 2 µM | 360,000 compounds, 1% hits | AID 504660; also: 0% is about no effect
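Tetracycline-induced HEK293 TREx D1 cells, force-coupled to calcium signalling, were dye-loaded with a no-wash calcium kit. Compound was pin-added after a 10 s baseline. Fluorescence was read kinetically at 1 cycle/s for 180 s, with calcium rises flagged as agonism.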
TRHR enhancer: TRH receptor (human) allosteric enhancement | TRHR cells, fluo-8 calcium fluorescence, EC20 TRH enhancement | enhancement, % at 2 µM | 360,000 compounds, 0.66% hits | AID 493056; in the data active = enhancement above about 30%; also: 0% is about no effect
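TRHR-expressing cells loaded with fluo-8 calcium dye were read kinetically (ex 480/em 530) during compound addition, then stimulated with an EC20 of TRH (10 nM final). Enhancement of the Gq-mediated intracellular calcium response was scored.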
TRHR ag: TRH receptor (human) agonism. P34981. TRHR cells, calcium flux fluo-8, FDSS agonist mode. activation, % at 2 µM. 360,000 compounds, 0.18% hits. AID 493084; also: 0% is about no effect
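Read-out: compound-evoked intracellular calcium rise in TRHR cells, fluo-8 dye, kinetic FDSS fluorescence at 1 s/cycle following a 10-cycle baseline. Cells cultured overnight before dye loading (30 min–1.5 h, RT).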
D1 potentiator: human D1 dopamine receptor positive modulation; P21728; HEK293 TREx D1 cells, calcium flux, dopamine EC20 potentiation; potentiation, % at 10 µM; 360,000 compounds, 0.036% hits; AID 504651; in the data active = potentiation above about 30%; also: 0% is about no effect
* hit, by the source's call; . = not tested or not shown; ! = not active in a repeat. Sampled rows, rich in hits. Any-hit rate of the full collection: about 4.7%. Rule as the data show it, unless noted: active = activation above about 30%; inactive = the rest.

SMILES	D1 antagonist	D1 ag	TRHR enhancer	TRHR ag	D1 potentiator
Cc1ccc(Sc2ccc(NC(=O)CCl)cc2)c(C)c1	-73*	16	-2	0	-7
COc1ccc(-c2nnn(CC(=O)N(c3cccc(O)c3)C(C)C(=O)NC3CCCC3)n2)cc1OC (stereo not given)	-32*	1	15	-1	-8
O=C1C(SCCO)=C(SCCO)C(=O)c2ccccc21	-32*	2	0	2	-6
Nc1nonc1-n1nnc(C(=O)N/N=C/c2ccoc2)c1-c1ccccc1	17	35*	10	1	-7
CC(C)c1ccc(OCC(=O)Nc2ccc3oc(=O)ccc3c2)cc1	-20	8	9	-1	-4
COc1ccc(CCNC(=O)Cn2c(C)c3cnn(-c4ccccc4)c(=O)c3c2C)cc1OC	4	-1	-4	0	-3
CCOc1ccccc1C1C(C(=O)Nc2ccccc2)=C(C)Nc2nc(SCC(=O)c3ccc(C)cc3)nn21 (stereo not given)	7	2	1	1	-2
CCCC(=O)Nc1nc(C)c(C(C)=O)s1	-3	1	-4	-1	-1
CCN(C(=O)CCc1ccccc1)C1CCCCC1	4	2	2	0	0
CCN(CC)c1nc2c(c(=O)[nH]c(=O)n2C)n1CCOc1ccccc1	5	7	25	-1	35*
Cc1nc2ccc(S(=O)(=O)CCC(=O)Nc3ccc(C(C)C)cc3)cc2s1	-57*	0	15	0	0
COc1ccc(CNCCC(c2ccc(OC(C)C)cc2)C(C)C)cc1OC (stereo not given)	30	35*	-1	3	2
O=C(NCc1ccccc1F)C1CCN(Cc2cc3ccccc3n2Cc2cccc(Cl)c2)CC1	23	2	5	1	1
Cc1ccc(CS(=O)(=O)CCC(=O)NCc2ccccc2Cl)cc1	-5	43*	-4	0	-7
Cc1ccc(C(=O)OCC(=O)c2cc(C)n(CC3CCCO3)c2C)cc1 (stereo not given)	-5	7	6	-1	-1
O=C(NC(=S)NC1CCCCC1)c1ccc(F)cc1	4	2	-2	-1	-1
CCc1ccccc1Nc1cc(C(=O)NCCCN(C)C2CCCCC2)c2ccccc2n1	-23	35*	-6	6	2
CCCOc1ccc(Br)cc1/C=N/O	-18	43*	-2	0	-12
Cc1ccc(S(=O)(=O)/N=C2\C=C(Nc3cccc(C(=O)O)c3)C(=O)c3ccccc32)cc1	7	3	0	0	-7
Cc1ccc(C(=O)NCCn2c(C)cc3ccccc32)cc1C	-13	1	-5	0	-6
Cc1nc2c(-c3ccc(F)cc3)c(C)nn2c(C)c1CCC(=O)Nc1ccccc1	-19	2	9	1	-10
Cc1ccc(CNC(=O)C2CCN(S(=O)(=O)c3cn(C)cn3)CC2)cc1	-5	0	-5	1	0
Cc1cc(C)c2sc(N(Cc3cccnc3)C(=O)CCS(=O)(=O)c3ccccc3)nc2c1	.	17	-4	0	-2
CN1/C(=C\C(=S)NC(=O)c2cccc(Br)c2)C(C)(C)c2ccccc21	-69*	3	-4	0	-6
CCCn1c(N)c(C(=O)CSc2nnc(Cc3cccs3)n2C2CC2)c(=O)n(C)c1=O	11	-1	-2	-1	-3
SMILES	D1 antagonist	D1 ag	TRHR enhancer	TRHR ag	D1 potentiator
NC(=O)CC(NC(=O)c1ccccc1)c1ccc(NCC2CC2)c([N+](=O)[O-])c1 (stereo not given)	-44*	1	8	0	-6
CC1(C)OC(=O)C(=CNc2ncccn2)C(=O)O1	1	0	5	1	-4
O=C(NCCSCc1c(F)cccc1Cl)c1ccco1	-33*	12	16	-1	-10
CC(=Nc1ccc(O)cc1)c1sc2ccccc2c1O	0	53*	13	13	1
CN1C(=O)C(C)(C)c2cc(S(=O)(=O)N3CCN(c4ccccc4)CC3)ccc21	-40*	4	-1	-1	-2
CNCC/C=C1/c2ccccc2CSc2ccccc21	-51*	19	0	1	-27
COC(=O)c1sc(NC(=O)c2c(C)noc2C)nc1C	-33*	4	0	0	-8
CCc1ccc(NC(=O)CSc2ccc(-c3sc(-c4ccccc4)nc3C)nn2)cc1	9	1	1	1	1
COc1cc(C(=O)n2nc(C)cc2C)ccc1O	5	0	38*	0	-5
N#Cc1ccc(Cl)cc1NC(=O)COC(=O)[C@H](CCC(N)=O)NC(=O)c1ccc(F)cc1	-32*	2	-4	-1	1
Nc1c(C=C2C=CC(=O)C=C2)c(=O)nc2sc(CC(=O)N3CCOCC3)nn12	-9	2	-12	0	-3
Cc1ccccc1-c1nc(SCC(=O)NCc2ccc(F)cc2)c2c(=O)n(C)c(=O)n(C)c2n1	1	2	2	0	0
CCOC(CCn1ccc(O)c(Cc2ccc(Cl)cc2)c1=O)OCC	-9	1	-5	0	0
O=C(NCC1CCCO1)c1cccc(S(=O)(=O)N2CCOCC2)c1 (stereo not given)	0	1	4	0	-2
CCOc1ccc(CN2CCN(C3CCSCC3)CC2CCO)cc1 (stereo not given)	5	1	41*	0	-5
CNC(=O)CSc1ncnc2c1cnn2-c1ccccc1	-9	3	-3	0	-2
CN(CC(=O)Nc1ccc(Cl)cc1)C(=O)C1CCCC1	20	4	2	0	-2
CN1C(=O)NC(c2ccc(C(F)(F)F)cc2)C2=C1CC(C)(C)CC2=O (stereo not given)	8	32*	-3	0	-1
c1ccc(-n2nnnc2Oc2ccc(-n3ccnc3)cc2)cc1	13	0	0	0	-3
Cc1cccc(C(=O)Nc2ccc(N3CCC(CCN4CCOCC4)CC3)c(C(=O)O)c2)c1	9	3	-6	0	-6
O=C(CSc1ccc2nnc(CCNS(=O)(=O)c3ccccc3)n2n1)Nc1ccccc1C(F)(F)F	-6	1	-3	1	-4
O=C1C2C3C=CC(C3)C2C(=O)N1CCCCCCN1C(=O)C2C3C=CC(C3)C2C1=O (stereo not given)	2	2	32*	0	0
C=CCC(NCc1ccccc1)c1ccco1 (stereo not given)	-57*	1	3	0	-13
CC(C)n1c(CN2CCN(C(=O)c3ccco3)CC2)nc2c1c(=O)n(C)c(=O)n2C	2	3	-2	0	3
